The record followed here is PubChem BioAssay (NCI).

Some test systems named below: HCT-15 colon; HT29 colon; SNB-75 CNS; SNB-19 CNS; U251 CNS; PC-3 prostate; SK-MEL-5 melanoma; UACC-62 melanoma; LOX IMVI melanoma; SK-MEL-28 melanoma; SK-MEL-2 melanoma; EKVX NSCLC; SN12C renal; UO-31 renal; TK-10 renal; ACHN renal; CAKI-1 renal; A498 renal; CCRF-CEM leukemia; MOLT-4 leukemia.
What all share (experiment): NCI-60 one-dose screen, 48 h (100 = growth as untreated, 0 = no growth, -100 = all killed)
Holding throughout (details): 10 µM unless noted

Where “and” joins values, the source holds several entries; their conditions need not be identical. Identical values can stand only once. This is part of a sample that, as a whole, favours compounds with a hit. Of some 83,000 tested, about 20% had one in any assay.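 Cell lines were cultured in 96-well plates, exposed to a single compound concentration, and assessed for percent growth 48 hours later.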 Calls of active or inactive are those of the source. The calls were made as follows: active = growth percent below 10; inactive = the rest.

Turning to `COc1ccc(Cn2cc(C(=O)Nc3cccnc3Nc3ccccc3)nn2)cc1`, the growth in the assay on HCT-15 colon is 94.8% (inactive); in the assay on HT29 colon, 106% (inactive); in the assay on SNB-75 CNS, 89.2% (inactive); in the assay on SNB-19 CNS, 93.3% (inactive); in the assay on U251 CNS, 99.5% (inactive); in the assay with PC-3 prostate it was 91% (inactive). The growth was 90.2% (inactive) in the assay with SK-MEL-5 melanoma; 83.2% (inactive) in the assay with UACC-62 melanoma; 92% (inactive) with LOX IMVI melanoma; 113% (inactive) in the assay on SK-MEL-28 melanoma; 107% (inactive) in the assay with SK-MEL-2 melanoma; 92.8% (inactive) in the assay with EKVX NSCLC. For the same molecule, the growth in the assay with SN12C renal is 86.5% (inactive); in the assay on UO-31 renal, 70.9% (inactive); with TK-10 renal it was 95.1% (inactive); in the assay on ACHN renal, 105% (inactive); in the assay on CAKI-1 renal, 88.4% (inactive); in the assay on A498 renal, 117% (inactive). Further, the growth with CCRF-CEM leukemia is 108% (inactive); in the assay with MOLT-4 leukemia it was 93.5% (inactive).

For the molecule `Nc1nc2c(s1)CCc1cn(S(=O)(=O)c3ccccc3)cc1-2`, the growth in the assay with HCT-15 colon is 98.3% (inactive) and 99.3% (inactive); in the assay on HT29 colon, 106% (inactive); in the assay with SNB-75 CNS it was 80.5% (inactive) and 89.9% (inactive); with SNB-19 CNS it was 94.6% (inactive) and 97% (inactive); with U251 CNS, 80.3% (inactive) and 97.7% (inactive); in the assay with PC-3 prostate it was 75.6% (inactive) and 84.4% (inactive). Further, the growth is 90.1% (inactive) and 95% (inactive) in the assay with SK-MEL-5 melanoma; 79.4% (inactive) and 96.3% (inactive) with UACC-62 melanoma; 84.1% (inactive) and 104% (inactive) with LOX IMVI melanoma; 113% (inactive) and 104% (inactive) with SK-MEL-28 melanoma; 106% (inactive) and 99.1% (inactive) in the assay on SK-MEL-2 melanoma; 95.8% (inactive) in the assay with EKVX NSCLC. Moreover, the growth is 86.6% (inactive) and 93.5% (inactive) with SN12C renal; 54.5% (inactive) and 84.5% (inactive) with UO-31 renal; 108% (inactive) and 115% (inactive) in the assay on TK-10 renal; 95.9% (inactive) and 101% (inactive) with ACHN renal; 85.8% (inactive) and 101% (inactive) in the assay on CAKI-1 renal; 80% (inactive) and 73.5% (inactive) in the assay on A498 renal. For the same molecule, the growth with CCRF-CEM leukemia was 79.9% (inactive) and 79.3% (inactive); in the assay on MOLT-4 leukemia, 84.3% (inactive) and 91.6% (inactive).

On to `Cc1ccc(NC(=O)c2sc3nc(C)c(C(=O)c4ccccc4)cc3c2N)cc1`, for which the growth with HCT-15 colon is 83.1% (inactive); in the assay with HT29 colon, 102% (inactive); with SNB-75 CNS, 70.7% (inactive); in the assay on SNB-19 CNS, 83.3% (inactive); in the assay with U251 CNS, 88.5% (inactive); in the assay on PC-3 prostate it was 92.2% (inactive). Further, the growth in the assay with SK-MEL-5 melanoma is 94.1% (inactive); in the assay with UACC-62 melanoma it was 79.5% (inactive); in the assay on LOX IMVI melanoma it was 94.9% (inactive); in the assay on SK-MEL-28 melanoma, 92% (inactive); with SK-MEL-2 melanoma, 93.8% (inactive); in the assay on EKVX NSCLC, 72.4% (inactive). The growth in the assay on SN12C renal is 95.8% (inactive); in the assay with UO-31 renal, 89.4% (inactive); in the assay with TK-10 renal, 99.5% (inactive); with ACHN renal, 92.8% (inactive); in the assay with CAKI-1 renal, 76.1% (inactive); in the assay on A498 renal, 4.97% (active). Moreover, the figures for the growth in the assay on CCRF-CEM leukemia and in the assay on MOLT-4 leukemia were 94.3% (inactive) and 104% (inactive), respectively.

On to `N=C(N)c1ccc(-c2ccc(-c3ccc(Cl)c(Cl)c3)s2)cc1`, for which the growth in the assay on HCT-15 colon is -62.5% (active); with HT29 colon, 6.02% (active); in the assay with SNB-75 CNS, 103% (inactive); in the assay on SNB-19 CNS, -23.8% (active); with U251 CNS it was -65.9% (active); with PC-3 prostate, -24.1% (active). Moreover, the growth with SK-MEL-5 melanoma was 94.8% (inactive); in the assay on UACC-62 melanoma, 88.6% (inactive); in the assay on LOX IMVI melanoma, -71.3% (active); in the assay on SK-MEL-28 melanoma, 107% (inactive); in the assay on SK-MEL-2 melanoma it was 107% (inactive); with EKVX NSCLC, 72.4% (inactive). Moreover, the growth in the assay on SN12C renal is 14.3% (inactive); with UO-31 renal, 54% (inactive); with TK-10 renal, 109% (inactive); with ACHN renal, -62.7% (active); with CAKI-1 renal, -69% (active); with A498 renal, 86.7% (inactive). Moreover, the growth with CCRF-CEM leukemia is 1.96% (active); with MOLT-4 leukemia, -14.9% (active).

With `CCOc1ccc(C(=O)Cc2ccccc2)cc1`, the growth was 98.2% (inactive) and 110% (inactive) in the assay with HCT-15 colon; 104% (inactive) and 111% (inactive) in the assay on HT29 colon; 101% (inactive) and 113% (inactive) in the assay on SNB-75 CNS; 101% (inactive) and 102% (inactive) with SNB-19 CNS; 108% (inactive) and 101% (inactive) in the assay with U251 CNS; 102% (inactive) and 110% (inactive) in the assay on PC-3 prostate. For the same molecule, the growth in the assay with SK-MEL-5 melanoma was 106% (inactive) and 98.5% (inactive); with UACC-62 melanoma, 98.2% (inactive) and 106% (inactive); in the assay on LOX IMVI melanoma, 102% (inactive) and 106% (inactive); with SK-MEL-28 melanoma, 115% (inactive) and 109% (inactive); in the assay with SK-MEL-2 melanoma, 103% (inactive) and 118% (inactive); with EKVX NSCLC, 98.5% (inactive) and 101% (inactive). The growth in the assay on SN12C renal is 103% (inactive) and 105% (inactive); in the assay with UO-31 renal, 91.3% (inactive) and 107% (inactive); with TK-10 renal, 85.1% (inactive) and 92.3% (inactive); with ACHN renal, 107% (inactive) and 115% (inactive); in the assay on CAKI-1 renal, 103% (inactive) and 99.6% (inactive); in the assay on A498 renal it was 79.6% (inactive) and 87.5% (inactive). Moreover, the growth in the assay on CCRF-CEM leukemia is 97.6% (inactive); with MOLT-4 leukemia, 94.4% (inactive) and 99.2% (inactive).

Consider `COc1c(NC=O)c2c(c([N+](=O)[O-])c1OC)C(=O)OC2`, for which the growth was 115% (inactive) and 90.4% (inactive) with HCT-15 colon; 102% (inactive) and 112% (inactive) in the assay with HT29 colon; 89.1% (inactive) and 62.6% (inactive) with SNB-75 CNS; 102% (inactive) and 99.5% (inactive) with SNB-19 CNS; 99.9% (inactive) and 101% (inactive) with U251 CNS; 90.7% (inactive) and 102% (inactive) in the assay on PC-3 prostate. Besides, the growth was 112% (inactive) and 95.4% (inactive) in the assay with SK-MEL-5 melanoma; 104% (inactive) and 93.7% (inactive) in the assay with UACC-62 melanoma; 103% (inactive) with LOX IMVI melanoma; 111% (inactive) and 103% (inactive) in the assay with SK-MEL-28 melanoma; 107% (inactive) and 120% (inactive) with SK-MEL-2 melanoma; 110% (inactive) and 85.7% (inactive) in the assay with EKVX NSCLC. For the same molecule, the growth was 92.1% (inactive) and 94.8% (inactive) in the assay with SN12C renal; 80.2% (inactive) in the assay on UO-31 renal; 114% (inactive) and 111% (inactive) in the assay with TK-10 renal; 130% (inactive) and 112% (inactive) in the assay with ACHN renal; 105% (inactive) and 89.1% (inactive) with CAKI-1 renal; 111% (inactive) in the assay on A498 renal. For the same molecule, the growth is 91.5% (inactive) and 3.53% (active) with CCRF-CEM leukemia; 67.9% (inactive) and 115% (inactive) in the assay on MOLT-4 leukemia.
